From PubChem
This is a sample that favours compounds with a hit; in the whole collection about 2.1% have one here.
PrPC TRFRET: reduces human prion protein on the cell surface. P04156. cell surface PrPC, TR-FRET read-out. inhibition, % at 13.8 µM. 0.43% of 370,000 active; in the data active = inhibition above about 24%; also: 0% = median of the test wells and 100% = reference compound wells
PfHsp40 rescue: rescue of PfHsp40-mediated yeast toxicity. S. cerevisiae expressing PfHsp40, growth rescue, ATP luminescence. growth rescue, % at 12.5 µM. 0.68% of 340,000 active. AID 504582; in the data active = growth rescue above about 28%, passing the limit was not always enough;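 also: yeast W303a lacking pdr1 and pdr3 grown in galactose medium; growth measured after three days at 30 °C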
Sa RN4220 lethal: kills Staphylococcus aureus RN4220. S. aureus RN4220 growth, OD600, 16 h. inhibition, % (no concentration beside the values). 0.33% of 330,000 active. AID 1259311; in the data active = inhibition above about 85%;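 also: plate controls were untreated cells for no effect and reference antibiotic for full effect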
CCHF vOTU inh: blocks the CCHF virus ovarian tumor domain protease; inhibition, % at 11.5 µM; CCHFV vOTU protease, Pep-AMC fluorescence; AID 651958; 0.55% of 370,000 active; in the data active = inhibition above about 30%; also: 0% = vehicle wells with enzyme and 100% = no enzyme wells
PrP 5UTR inh: suppresses PrP 5' UTR mRNA reporter expression; 0.35% of 340,000 active; AID 488862; inhibition, % (concentration not given with the values); cell-based PrP 5' UTR mRNA reporter, plate reader; in the data active = inhibition above about 52%; also: 0 = median of the neutral control wells
ugtP null kill: compounds lethal to S. aureus RN4220 ugtP deletion mutant; OD600 growth, 16 h; growth inhibition, % (concentration not given with the values); 0.54% of 330,000 active; in the data active = growth inhibition above about 68%;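 also: plate controls were untreated wells for no effect and antibiotic for full effect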
An asterisk follows results filed as active; ! = not confirmed by another sample.

`COc1cccc(N=Nc2c(N)[nH][nH]c2=O)c1` gave PrPC TRFRET -19, PfHsp40 rescue 0, Sa RN4220 lethal 5, CCHF vOTU inh 9, PrP 5UTR inh -49 and ugtP null kill -1.
`Nn1cnnc1NN=Cc1ccc(Cl)cc1Cl` gave Sa RN4220 lethal -4 and ugtP null kill 2.
O=C(CC(=O)c1ccccc1O)c1cccc(F)c1 was read as PfHsp40 rescue 1, Sa RN4220 lethal 79, PrP 5UTR inh -14 and ugtP null kill 96*.
For NCCCCC1CNC(=O)C(=O)N1CCc1cccc(F)c1 (stereo unspecified) the results were Sa RN4220 lethal 8 and ugtP null kill 1.
For COc1ccc(C2=C(N)c3ccccc3C2=O)cc1 the results were PfHsp40 rescue 1, Sa RN4220 lethal 15, PrP 5UTR inh -83 and ugtP null kill 9.
`Cn1c(=O)c(-c2cc(=O)[nH][nH]2)c(O)c2ccccc21` gave PrPC TRFRET 2, PfHsp40 rescue 47*, Sa RN4220 lethal 4, CCHF vOTU inh 8, PrP 5UTR inh -20 and ugtP null kill 6.
Cc1ccc(CSc2nc3ccsc3c(=O)n2Cc2ccccn2)cc1 was read as PrPC TRFRET 18, PfHsp40 rescue -1, Sa RN4220 lethal -10, CCHF vOTU inh 1, PrP 5UTR inh -28 and ugtP null kill 87*.
CCCCC1=CC2=C(c3ccco3)C(=O)C(C)(OC(=O)c3ccc(OC)cc3)C(=O)C2=CN1Cc1ccccc1 (stereo unspecified) was read as PrPC TRFRET 31*, PfHsp40 rescue 0, Sa RN4220 lethal 6, CCHF vOTU inh 5, PrP 5UTR inh -5 and ugtP null kill -1.
Screening CCOC(=O)C(N=Nc1sc(C(=O)OCC)c(C)c1C(=O)OCC)=C(C)O returned Sa RN4220 lethal 10 and ugtP null kill -13.
`COc1ccc(OC)c(C=NNC(=O)c2ccc(N(C)S(=O)(=O)c3ccccc3)cc2)c1` gave Sa RN4220 lethal 1 and ugtP null kill 5.
COc1ccc(-c2ccc(OC)c(C3C4C=CCC[C@@]4(C)C(=O)N3Cc3ccccc3)c2)cc1OC (stereo partly specified) was read as Sa RN4220 lethal -7 and ugtP null kill 3.
For COc1cnc(-c2ccccn2)nc1Sc1ccc(F)cc1 the results were PrPC TRFRET 7, PfHsp40 rescue 37*, Sa RN4220 lethal 6, CCHF vOTU inh 16, PrP 5UTR inh -15 and ugtP null kill -3.
CC(=NNC(=O)CCC1C(=O)NN=C1C)c1ccc([N+](=O)[O-])cc1 (stereo unspecified) was read as Sa RN4220 lethal 4 and ugtP null kill 9.
Screening COc1ccc(C=NNC(=O)c2cccc(NC(=O)c3ccc(F)cc3)c2)c(C(=O)O)c1OC returned Sa RN4220 lethal 1 and ugtP null kill -4.
Cc1onc(-c2ccccc2)c1C(=O)NC(=S)NNC(=O)c1cc(-c2ccc(F)cc2)n[nH]1 was read as PrPC TRFRET -5, PfHsp40 rescue 235*, Sa RN4220 lethal 13, CCHF vOTU inh 3, PrP 5UTR inh -11 and ugtP null kill -5.
For COC(=O)C1C2c3ccccc3C(c3ccccc32)C1(C)C(=O)OC (stereo unspecified) the results were PrPC TRFRET -7, PfHsp40 rescue 35*, Sa RN4220 lethal 4, CCHF vOTU inh 16, PrP 5UTR inh 0 and ugtP null kill -1.
Cc1ccc(S(=O)(=O)Nc2ccc(O)c3ncccc23)cc1 was read as PrPC TRFRET 2, PfHsp40 rescue 188*, Sa RN4220 lethal 5, CCHF vOTU inh -6, PrP 5UTR inh -18 and ugtP null kill -2.
Cc1cccc(C(=O)O/N=C(\N)Cc2cccc3ccccc23)c1 was read as PfHsp40 rescue 300*, Sa RN4220 lethal 3, PrP 5UTR inh -24 and ugtP null kill 2.
Screening CCCNC(=O)OCC1OC(CCON=CCC2C=CC(OC(C)=O)C(COC(C)=O)O2)C=CC1Oc1ccc(OC)cc1 (stereo unspecified) returned Sa RN4220 lethal 6 and ugtP null kill 3.
For Nc1nonc1-c1noc(-c2ccccc2)n1 the results were PrPC TRFRET 0, PfHsp40 rescue 1, Sa RN4220 lethal 4, CCHF vOTU inh -11, PrP 5UTR inh -30 and ugtP null kill 3.
Screening Cc1cccc(C(=O)NC(=S)NNC(=O)c2ccc(Cl)cc2)c1 returned PrPC TRFRET 1, PfHsp40 rescue 75*, Sa RN4220 lethal 85*, CCHF vOTU inh 3, PrP 5UTR inh -2 and ugtP null kill 84.
